# Experimental data reported in PubChem BioAssay AID504580 (NMMLSC, 2011).
# Among all 2,000 compounds or so, fewer than 10 were called active. These entries were drawn from the full list. Values without a mark were called inactive.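 Rule for the calls: active = compounds that quench the bead-bound fluorescent RNA probe, cutting fluorescence to under half of the solvent control; inactive = the rest.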
# Test: bead-bound FAM aptamer signal quenchers – biochemical, single point, cherry pick 1, flow cytometry, artefact control for GRK2 RNA aptamer inhibitor project, confirmation (AID 504580);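 note: counterscreen run without GRK2 so only probe quenching by compound is measured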
# Conditions: Carboxyfluorescein RNA aptamer on beads, flow cytometry quenching; at 10 µM; stronger effect = lower value
row,Structure (SMILES),fluorescence response (% of DMSO) [%]
1,O=C(c1cc2cc(F)ccc2[nH]1)N1CCN(c2ccc(F)cc2)CC1,97.9
2,O=C(COc1ccccc1)NCCc1nc2ccccc2[nH]1,99.7
3,Cc1cccc(NC(=O)C2CCCN(C(=O)NCc3ccccc3)C2)c1C (stereo not given),102
4,Cc1cc2cc(CNC(=O)c3cccs3)ccc2[nH]1,86.2
5,COc1ccc(NC(=O)CN(C)C(=O)c2cc(-c3ccc(C)o3)nc3ccccc23)cc1,100
6,Cc1csc(=O)n1CC(=O)OCC(=O)N(CC(C)C)c1c(N)n(Cc2ccccc2)c(=O)[nH]c1=O,99.2
7,CC(=O)N1CC[n+]2c(-c3ccc([N+](=O)[O-])cc3)csc21,103
8,CN/C(=C\[N+](=O)[O-])NCCSCc1csc(CN(C)C)n1,99.2
9,Cc1ccc(C(CNC(=O)Nc2cccc(C)c2)N2CCN(C)CC2)cc1 (stereo not given),98
10,Cc1cc(C(=O)NC2CCN(Cc3ccccc3)CC2)n[nH]1,96.6
11,OC(CN=c1sc2ccccc2n1CC(O)COc1ccccc1)COc1ccccc1 (stereo not given),95.8
12,CCOC(=O)C(C)n1cnc2scc(-c3ccc(C)c(C)c3)c2c1=O (stereo not given),95.4
13,O=C(NCc1ccccc1)c1cccc(NC(=O)C2CCCCC2)c1,98
14,Cc1nn(Cc2ccc(F)cc2)c(C)c1NC(=O)c1noc2c1CCc1ccccc1-2,97
15,COCCn1c(C)cc(C(=O)CN2c3cccc4cccc(c34)S2(=O)=O)c1C,98
16,Cc1ccccc1-c1nnn(CC(=O)c2ccc(S(=O)(=O)N3CCCC3)cc2)n1,96.4
17,CC(NC(=O)C1CCCN(S(=O)(=O)c2ccc(-n3cnnn3)cc2)C1)c1ccc(F)cc1 (stereo not given),105
18,C/C(=N\Nc1nc2ccccc2[nH]1)c1cccs1,92.8
19,COc1ccccc1NC(=O)CSc1nc2sc3c(c2c(=O)n1-c1ccccc1)CCN(C)C3,94.8
20,CCN1/C(=C/c2ccc3ccc(C)cc3[n+]2CC)Sc2ccccc21,142
21,CCOC(=O)c1sc2nc(CSc3ccccc3)[nH]c(=O)c2c1C,106
22,Cn1c(=O)[nH]c(=O)c2c1nc(N1CCN(C(c3ccccc3)c3ccccc3)CC1)n2CCO,98.3
23,COc1ccc(C(=O)NCCNc2ccc([N+](=O)[O-])cn2)cc1,99.4
24,COc1ccc(Cl)cc1NC(=O)CCS(=O)(=O)c1cc2c(cc1C)NC(=O)CO2,99.6
25,Cc1cc(/C=C2\SC(=O)N(C)C2=O)c(C)n1-c1cccc(C(=O)O)c1,96.6
